# According to publication PMC4336329 (PLoS ONE, 2015):
# Hit rate of the full screen: of about 310,000 compounds, about 14,000 (4.5%) showed an effect of 50% or more. Effects have a minus sign here. This excerpt belongs to a sample that is enriched for strong results.
# Molecular target: human ether-à-go-go-related gene (hERG) potassium channel (human, UniProt Q12809)
# Assay: primary screen, population patch clamp on CHO cells stably expressing hERG; higher = less effect of the substance
# 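Also: peak tail current of the secondary pulse compared with the same well before compound.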
# Sequence of human ether-à-go-go-related gene (hERG) potassium channel (Q12809 whole entry, looked up): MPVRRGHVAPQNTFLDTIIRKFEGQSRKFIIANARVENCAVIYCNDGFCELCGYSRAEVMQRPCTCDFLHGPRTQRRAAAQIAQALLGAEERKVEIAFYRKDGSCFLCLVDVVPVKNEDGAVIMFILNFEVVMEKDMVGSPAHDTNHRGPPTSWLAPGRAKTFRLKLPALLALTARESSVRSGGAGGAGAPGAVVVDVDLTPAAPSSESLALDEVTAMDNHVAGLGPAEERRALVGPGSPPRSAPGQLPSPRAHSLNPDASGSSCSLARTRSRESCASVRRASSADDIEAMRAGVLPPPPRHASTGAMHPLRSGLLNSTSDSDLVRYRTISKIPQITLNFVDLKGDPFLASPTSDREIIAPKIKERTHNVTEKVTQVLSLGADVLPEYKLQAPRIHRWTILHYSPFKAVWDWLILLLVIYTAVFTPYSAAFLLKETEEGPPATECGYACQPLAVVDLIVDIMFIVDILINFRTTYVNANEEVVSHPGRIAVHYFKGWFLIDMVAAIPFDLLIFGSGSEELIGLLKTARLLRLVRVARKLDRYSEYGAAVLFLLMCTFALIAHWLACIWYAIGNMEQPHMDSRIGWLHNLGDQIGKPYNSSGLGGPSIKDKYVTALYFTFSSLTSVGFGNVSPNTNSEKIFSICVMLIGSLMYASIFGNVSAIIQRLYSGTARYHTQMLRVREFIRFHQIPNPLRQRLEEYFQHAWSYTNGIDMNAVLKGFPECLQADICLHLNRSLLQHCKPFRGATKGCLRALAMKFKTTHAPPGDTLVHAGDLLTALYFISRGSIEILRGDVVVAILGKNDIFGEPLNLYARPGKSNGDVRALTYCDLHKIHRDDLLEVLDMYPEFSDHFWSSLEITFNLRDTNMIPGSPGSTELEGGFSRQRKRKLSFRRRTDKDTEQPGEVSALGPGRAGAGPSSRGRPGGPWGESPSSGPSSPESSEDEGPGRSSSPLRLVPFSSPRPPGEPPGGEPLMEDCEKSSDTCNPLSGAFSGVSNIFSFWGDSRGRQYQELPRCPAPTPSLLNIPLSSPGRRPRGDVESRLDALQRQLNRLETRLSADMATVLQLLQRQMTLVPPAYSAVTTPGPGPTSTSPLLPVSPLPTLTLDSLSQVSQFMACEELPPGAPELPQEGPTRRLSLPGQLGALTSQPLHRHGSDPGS
row,Structure (SMILES),"hERG current change (%, negative = inhibition) at 10uM"
1,CCCOc1ccc(N2C(=O)CC(N3CCN(c4nc5ccccc5s4)CC3)C2=O)cc1 (stereo not shown),8.46%
2,Fc1ccccc1C1c2[nH]c3ccccc3c2CCN1Cc1ccoc1 (stereo not shown),-51.7%
3,CCc1nnc(NC(=O)c2cc([N+](=O)[O-])ccc2N2CCOCC2)s1,-15%
4,Cc1ccc(-c2nc(CS(=O)CC(=O)N3CCN(c4ncccn4)CC3)c(C)o2)cc1 (stereo not shown),-54.1%
5,CC(=O)Nc1cc(C(=O)NCc2ccco2)ccc1Sc1ccc(Cl)cc1,-35.6%
6,CC(C)N1CCN(Cc2cccc3c2OCO3)CC1CCO (stereo not shown),-0.928%
7,CCS(=O)(=O)c1nc(S(=O)(=O)c2ccc(C)cc2)c(NCCCn2ccnc2)s1,-26.5%
8,O=C(NCc1ccc(F)cc1)C1CCN(C(=O)NCc2ccccc2)CC1,6.31%
9,CCn1c(SCc2nc(-c3ccc(OC)c(OC)c3)no2)nnc1-c1cccs1,-40.1%
10,CSCC[C@H](NC(=O)N1CCn2c1nc1ccccc12)C(=O)NCc1ccco1,-19.1%
11,Cn1cc(C(=O)c2cccc(Cl)c2Cl)cc1C(=O)O,10.2%
12,Nc1nc2ccccc2n1CCOc1ccc(Cl)cc1,-51.1%
13,CN1/C(=C\C=Nc2ccc3ccccc3c2)C(C)(C)c2ccccc21,-74.8%
14,S=C(NCc1ccco1)Nc1ccccc1Cl,-52%
15,O=C(CN1CCN(C(c2ccccc2)c2ccccc2)CC1)N1CCOCC1.O=C(O)C(=O)O,-22.3%
16,NS(=O)(=O)c1ccc(CCNC(=O)CCCCCn2c(=S)[nH]c3ccc(Br)cc3c2=O)cc1,9.32%
17,COc1cc(C=O)ccc1OCCOCCOc1ccc(Cl)cc1,-37.6%
18,O=C(NCc1ccccn1)Nc1ccc(Cl)cc1,13.9%
19,CCOc1cc(C=C2C(=O)NC(=O)NC2=O)ccc1OCC(=O)N1CCOCC1,7.28%
20,Cc1ccsc1CN(C)C(=O)c1cc(S(=O)(=O)N2CCOCC2)ccc1N1CCCC1,-40.5%
21,CCC(Sc1nc2ccccc2o1)C(=O)Nc1nnc(C)s1 (stereo not shown),-12.4%
22,Cc1ccc(NC(=O)c2ccn(C)n2)c(Br)c1,0.15%

row,Structure (SMILES),"hERG current change (%, negative = inhibition) at 10uM"
1,COc1ccc2c(c1)cc(C(=O)O)n2C,-6.02%
2,Cc1ccc(NC(=O)C(C)Sc2nnc(-c3cccnc3)o2)cc1 (stereo not shown),11.9%
3,Cn1c(/C=C/c2ccc([N+](=O)[O-])o2)nc2ccccc2c1=O,-24.2%
4,CC(=O)Nc1ccc(OCC(O)CN2C(C)CCCC2C)cc1.Cl (stereo not shown),19.1%
5,CN(C)C(C(=O)NC1CCCCC1)c1ccc(Cl)cc1 (stereo not shown),4.27%
6,CC(=O)OC/C=C(\C)CCC=C(C)C,-0.25%
7,COc1ccc(CCNC2CCC(c3ccccc3)CC2)cc1 (stereo not shown),-70.8%
8,O=C(C1=C[C@H](C2CC2)C[C@H](OCCCCO)O1)N1CCOCC1,21.2%
9,COc1ccc([C@H]2CC(=O)C=C(c3cccc(C(C)C)c3)C2)cc1,-2.79%
10,COc1cccc(NC(=S)NNC(=O)c2ccccc2OC(F)F)c1,12.3%
11,COc1ccc(N2CCN(c3ccnc4cc(Cl)ccc34)CC2)cc1,-36.5%
12,O=C(CCn1nnc(-c2cccs2)n1)NC1CCCCC1,2.79%
13,O=C1C=C(c2ccc(Cl)cc2)C(=O)N1Nc1ccccc1,13.1%
14,Cc1oc(-c2ccc(Cl)cc2)nc1CN1CCC(C(=O)NCCCN2CCOCC2)CC1,-26.5%
15,COc1cccc(C(=O)NC2CCSC2=O)c1 (stereo not shown),23.8%
16,O=C(CN1C(=O)NC2(CCc3ccccc32)C1=O)NCCc1ccccc1 (stereo not shown),-6.43%
17,CCOC(=O)N1CCN(C(=O)c2cc(-c3ccc(F)cc3)[nH]c2C)CC1,-72.3%
18,CC[C@@H](C)C(NC(=O)OC(C)(C)C)c1cn([C@@H](Cc2ccc(O)cc2)C(=O)N2CCN(C(=O)OC(C)(C)C)CC2)nn1 (stereo partly shown),-70%
19,Cc1ccc(SCCC(=O)NCc2ccncc2)cc1,-61.9%
20,CC12CCC(C(=O)Nc3ccccc3Br)(C/C1=N\O)C2(C)C (stereo not shown),4.44%
21,Cc1ccccc1CNc1nnnn1C,12.4%
22,O=C(C[n+]1ccc(/C=C/c2ccccc2)cc1)c1ccc2c(c1)OCCO2.[Br-],-50.2%

row,Structure (SMILES),"hERG current change (%, negative = inhibition) at 10uM"
1,CCOC(=O)c1c(NC(=O)C2CCCCC2)sc2c1CCN(C(C)C)C2.Cl,-81.6%
2,CC1CCN(C(=O)c2ccc(CSc3nc4ccncc4n3Cc3ccc(F)cc3)cc2)CC1,-46%
3,CCn1c(=O)cc(SCC(=O)NCCCN2CCN(c3ccccc3F)CC2)c2ccccc21,-62.2%
4,COc1ccc(NC(=O)COC(=O)CCCC2=NS(=O)(=O)c3ccccc3N2)cc1Cl,38.8%
5,CC(=O)OCc1cc(-c2nc3ccccc3[nH]c2=O)nn1-c1ccc(Cl)cc1,18%
6,OC1/C(=C/c2ccccc2C(F)(F)F)N2CCC1CC2 (stereo not shown),9.66%
7,Cc1cccc(-c2ncc(CN3CCN(CCC(C)C)C(CCO)C3)cn2)c1 (stereo not shown),-45%
8,O=C(NCC1CCCO1)C1CCN(C2CCN(C(=O)CC3CCCC3)CC2)CC1 (stereo not shown),-10%
9,O=C(Nc1c(C(=O)N2CCOCC2)oc2ccccc12)c1ccccc1Cl,0.111%
10,CCOc1cc(/C=N/NC(N)=O)cc(Br)c1OCC(=O)Nc1cccc2ccccc12,18.4%
11,Cc1ccc(-n2c(SCC(=O)Nc3ccc(N4CCOCC4)cc3)nc3ccccc3c2=O)cc1,6.08%
12,O=C(Nc1ccc(Oc2ccccc2)nc1)C1CCCCN1Cc1ccc(O)cc1 (stereo not shown),-25.2%
13,COc1ccc(-c2nnc(SCC(=O)NCc3cccs3)n2C(C)C)cc1,-35.8%
14,CCC1=NN(C(=O)c2cccnc2)C(O)(C(F)(F)F)C1 (stereo not shown),3.08%
15,O=C(NCCN1CCOCC1)c1cccc(S(=O)(=O)Nc2ccc(Br)cc2)c1,-20.4%
16,Cc1cnc(C(=O)NCCc2ccc(Cl)cc2)cn1,-15.8%
17,COc1ccc(-n2c(Cc3cccn3C)nnc2SCC(=O)Nc2cc(C)cc(C)c2)cc1,-52.4%
18,O=C(Nc1cc(S(=O)(=O)N2CCOCC2)ccc1Oc1ccc(F)cc1)C1=COCCO1,-69.8%
19,O=S(=O)(c1ccccc1)N1CCN=C1SCc1ccc(Cl)c(Cl)c1,-2.01%
20,COc1cc(NC(=O)c2ccc(Br)o2)ccc1NC(=O)c1ccccc1Cl,-22.4%
21,CCCCn1c(N)c(C(=O)OCCOC)c2nc3ccccc3nc21,-42.4%
22,CC1CCN(c2nc3c(c(=O)[nH]c(=O)n3C)n2CC(C)CSc2nnnn2-c2ccccc2)CC1 (stereo not shown),-57.6%

row,Structure (SMILES),"hERG current change (%, negative = inhibition) at 10uM"
1,Cc1ccc(Cn2c(N3CCN(C)CC3)nc3c2c(=O)[nH]c(=O)n3C)cc1,-14.9%
2,CCOc1ccccc1CNC(=O)C1CCCN(c2ncnc3c2nc2n3CCCCC2)C1 (stereo not shown),-51.6%
3,CC1(OC(=O)CCc2ccccc2)C(=O)C=C2C=C(c3ccc(C#N)cc3)N(Cc3ccccc3)C=C2C1=O (stereo not shown),-51.9%
4,COc1ccc2c(c1)C=C(CN1CCN(Cc3ccccc3C)C(CCO)C1)CO2 (stereo not shown),-25.6%
5,O=C(CCn1cccc1)NC1CCCc2ccccc21 (stereo not shown),4.95%
6,Cc1cc(OCC(=O)NCc2ccccn2)c2c(C)c(C)c(=O)oc2c1,-11.2%
7,COc1cc(/C=N/NC(=O)CNC(=O)c2ccco2)ccc1O,7.95%
8,O=C(c1ccncc1)N1CCN(S(=O)(=O)c2ccc(F)cc2)CC1,15.2%
9,Cc1ccc(N(C)S(=O)(=O)c2ccc3[nH]cc(C(=O)NCCCN4CCOCC4)c(=O)c3c2)cc1C,-16.5%
10,Cc1ccc(C(C)C)cc1OCCOCCN1CCCC1,-38.9%
11,Cc1cc(O)c2c(C)c(CC(=O)N3CCN(C(=O)C4COc5ccccc5O4)CC3)c(=O)oc2c1 (stereo not shown),-28%
12,COc1ccc(NC(=O)Nc2c(C)n(C)n(-c3ccccc3)c2=O)cc1,-18.6%
13,OCCC1CN(Cc2ccc3ncccc3c2)CCN1Cc1ccccc1 (stereo not shown),-14.8%
14,O=C(Nc1ccccc1N1CCOCC1)c1ccncc1,-1.93%
15,Cc1cccnc1NC(=O)Cn1c(=O)oc2ccccc21,23%
16,Cc1ccc(-c2csc(N(Cc3ccco3)C(=O)c3cccs3)n2)cc1,11.6%
17,CC(C)(C)C(=O)Nc1ccc(N=Nc2ccccc2)cc1,-0.305%
18,N/C(=N\OC(=O)/C=C/c1ccccc1)c1ccncc1,-52.3%
19,CCOc1cc(-c2sc(Nc3ccccc3)n[n+]2-c2ccc(F)cc2)ccc1OC.[Cl-],23.6%
20,O=C(CCn1nc(-c2ccccc2)ccc1=O)N1CCCC1,-45%
21,CCCCN(CC)CCNC(=S)Nc1ccc2nc(N3CCN(C)CC3)cc(C)c2c1,-0.781%
22,O=C(NCCc1ccccc1)C1CCC(=O)N(Cc2cccc(C(F)(F)F)c2)C1 (stereo not shown),-14.2%
